{"source": "paper PMC7862700", "about": "“An all-to-all approach to the identification of sequence-specific readers for epigenetic DNA modifications on cytosine”", "assay_in_all_cases": "DAPPL (digital affinity profiling via proximity ligation, sequencing); 10 mM Tris-HCl pH 7.5, 50 mM NaCl, 1 mM DTT, 4% glycerol, room temperature, 30 min; GST-TFs on glutathione beads, 16-mer random dsDNA library, 0.1% formaldehyde crosslink after washing; high values mean tight binding", "details_in_all_cases": "protein: recombinant; tags: N-terminal GST; dsDNA, one strand shown", "key": {"[1]": {"molecular_target": "T1, FLI1 (Homo sapiens, UniProt Q01543 1-452)", "T1 sequence": "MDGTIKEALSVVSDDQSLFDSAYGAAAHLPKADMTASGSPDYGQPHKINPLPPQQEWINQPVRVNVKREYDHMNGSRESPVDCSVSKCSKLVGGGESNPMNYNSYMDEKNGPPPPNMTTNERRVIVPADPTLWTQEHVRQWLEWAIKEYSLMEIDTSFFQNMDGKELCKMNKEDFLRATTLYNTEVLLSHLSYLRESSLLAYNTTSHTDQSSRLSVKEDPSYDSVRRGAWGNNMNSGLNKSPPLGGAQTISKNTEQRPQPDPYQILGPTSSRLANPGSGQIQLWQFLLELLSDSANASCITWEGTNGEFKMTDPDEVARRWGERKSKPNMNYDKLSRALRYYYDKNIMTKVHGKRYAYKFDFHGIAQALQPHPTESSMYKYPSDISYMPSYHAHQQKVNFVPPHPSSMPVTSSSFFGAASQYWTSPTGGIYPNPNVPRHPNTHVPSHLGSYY", "in_short": "(§1)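 Human transcription factors fused to GST were expressed in yeast, captured on glutathione beads, given DNA barcodes and pooled with a GST-only negative control. Pools were incubated with 200 nmole of a 16-mer random double-stranded DNA library in Tris/NaCl/DTT/glycerol buffer at room temperature for 30 min. They were then washed, crosslinked with 0.1% formaldehyde, proximity-ligated (BsaI/T4 ligase, 1 h, 37 °C), PCR-amplified and sequenced on an Illumina NextSeq500. Binding signal is each 6-mer's read frequency for a factor divided by its frequency for the GST control.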"}, "[2]": {"molecular_target": "T2, ELK1 (Homo sapiens, UniProt P19419 1-428)", "T2 sequence": "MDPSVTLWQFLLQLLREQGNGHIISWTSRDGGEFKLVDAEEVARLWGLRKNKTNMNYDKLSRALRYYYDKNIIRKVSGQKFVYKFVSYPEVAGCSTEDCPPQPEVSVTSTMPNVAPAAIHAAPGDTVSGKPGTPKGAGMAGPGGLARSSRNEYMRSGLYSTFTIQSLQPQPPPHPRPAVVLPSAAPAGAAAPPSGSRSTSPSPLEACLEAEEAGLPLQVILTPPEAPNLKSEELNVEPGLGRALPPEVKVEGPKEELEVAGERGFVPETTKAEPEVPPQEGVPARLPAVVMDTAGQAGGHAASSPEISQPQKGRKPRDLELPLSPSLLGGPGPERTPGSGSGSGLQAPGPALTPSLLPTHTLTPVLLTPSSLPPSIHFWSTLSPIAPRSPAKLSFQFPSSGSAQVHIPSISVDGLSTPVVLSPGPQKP", "in_short": "as §1"}, "[3]": {"molecular_target": "T3, GABPA (Homo sapiens, UniProt Q06546 1-454)", "T3 sequence": "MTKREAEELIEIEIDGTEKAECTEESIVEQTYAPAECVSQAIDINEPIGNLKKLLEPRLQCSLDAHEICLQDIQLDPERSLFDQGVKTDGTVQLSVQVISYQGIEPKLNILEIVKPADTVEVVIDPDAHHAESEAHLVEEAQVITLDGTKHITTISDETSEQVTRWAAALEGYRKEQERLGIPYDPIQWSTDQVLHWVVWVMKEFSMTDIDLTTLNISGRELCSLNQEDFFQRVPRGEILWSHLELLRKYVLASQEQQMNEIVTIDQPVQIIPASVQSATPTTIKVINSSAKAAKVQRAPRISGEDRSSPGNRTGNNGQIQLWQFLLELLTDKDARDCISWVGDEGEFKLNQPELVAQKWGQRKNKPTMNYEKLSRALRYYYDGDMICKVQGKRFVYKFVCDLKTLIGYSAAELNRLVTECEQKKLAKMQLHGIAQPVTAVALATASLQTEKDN", "in_short": "as §1"}, "[4]": {"molecular_target": "T4, ERG (Homo sapiens, UniProt P11308 1-479)", "T4 sequence": "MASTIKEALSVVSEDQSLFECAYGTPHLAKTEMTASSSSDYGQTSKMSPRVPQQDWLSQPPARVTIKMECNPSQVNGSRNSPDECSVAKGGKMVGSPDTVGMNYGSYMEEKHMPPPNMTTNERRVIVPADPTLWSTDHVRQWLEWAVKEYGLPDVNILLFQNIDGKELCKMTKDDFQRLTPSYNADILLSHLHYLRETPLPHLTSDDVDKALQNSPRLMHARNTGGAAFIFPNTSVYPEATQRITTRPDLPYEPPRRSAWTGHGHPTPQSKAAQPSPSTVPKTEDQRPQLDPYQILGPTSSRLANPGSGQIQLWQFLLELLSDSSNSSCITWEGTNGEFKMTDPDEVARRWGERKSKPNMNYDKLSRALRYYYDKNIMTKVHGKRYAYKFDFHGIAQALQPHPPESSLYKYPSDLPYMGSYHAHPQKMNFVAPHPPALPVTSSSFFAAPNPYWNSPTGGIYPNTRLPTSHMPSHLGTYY", "in_short": "as §1"}, "[5]": {"molecular_target": "ELF1 (Homo sapiens, UniProt P32519 1-619)", "sequence (P32519 whole entry)": "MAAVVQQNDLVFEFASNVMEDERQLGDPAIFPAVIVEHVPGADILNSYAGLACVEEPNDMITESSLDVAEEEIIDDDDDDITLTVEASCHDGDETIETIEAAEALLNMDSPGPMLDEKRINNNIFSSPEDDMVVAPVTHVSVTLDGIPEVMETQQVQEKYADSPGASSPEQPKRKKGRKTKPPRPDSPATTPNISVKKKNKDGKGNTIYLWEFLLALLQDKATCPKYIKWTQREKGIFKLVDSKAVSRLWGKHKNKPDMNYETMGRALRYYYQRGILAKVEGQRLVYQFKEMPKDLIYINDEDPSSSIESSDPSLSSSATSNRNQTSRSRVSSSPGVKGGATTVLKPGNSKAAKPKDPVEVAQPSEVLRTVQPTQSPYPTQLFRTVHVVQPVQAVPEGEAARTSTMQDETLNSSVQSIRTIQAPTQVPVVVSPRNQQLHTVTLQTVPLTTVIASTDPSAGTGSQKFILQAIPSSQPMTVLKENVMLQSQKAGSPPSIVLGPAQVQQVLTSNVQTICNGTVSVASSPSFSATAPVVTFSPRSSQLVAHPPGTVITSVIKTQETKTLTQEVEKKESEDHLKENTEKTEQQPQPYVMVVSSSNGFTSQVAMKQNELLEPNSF", "in_short": "as §1"}, "[6]": {"molecular_target": "T5, EHF (Homo sapiens, UniProt Q9NZC4 1-300)", "T5 sequence": "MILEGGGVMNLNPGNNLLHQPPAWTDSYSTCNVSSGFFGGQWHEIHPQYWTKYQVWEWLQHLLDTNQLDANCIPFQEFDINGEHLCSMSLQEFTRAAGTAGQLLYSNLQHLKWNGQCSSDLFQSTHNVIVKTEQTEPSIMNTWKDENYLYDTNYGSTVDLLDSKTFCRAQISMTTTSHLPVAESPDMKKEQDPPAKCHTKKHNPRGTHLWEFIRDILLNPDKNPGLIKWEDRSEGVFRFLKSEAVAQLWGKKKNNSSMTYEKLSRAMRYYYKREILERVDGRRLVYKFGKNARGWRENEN", "in_short": "as §1"}, "[7]": {"molecular_target": "ELF4 (Homo sapiens, UniProt Q99607 1-663)", "sequence (Q99607 whole entry)": "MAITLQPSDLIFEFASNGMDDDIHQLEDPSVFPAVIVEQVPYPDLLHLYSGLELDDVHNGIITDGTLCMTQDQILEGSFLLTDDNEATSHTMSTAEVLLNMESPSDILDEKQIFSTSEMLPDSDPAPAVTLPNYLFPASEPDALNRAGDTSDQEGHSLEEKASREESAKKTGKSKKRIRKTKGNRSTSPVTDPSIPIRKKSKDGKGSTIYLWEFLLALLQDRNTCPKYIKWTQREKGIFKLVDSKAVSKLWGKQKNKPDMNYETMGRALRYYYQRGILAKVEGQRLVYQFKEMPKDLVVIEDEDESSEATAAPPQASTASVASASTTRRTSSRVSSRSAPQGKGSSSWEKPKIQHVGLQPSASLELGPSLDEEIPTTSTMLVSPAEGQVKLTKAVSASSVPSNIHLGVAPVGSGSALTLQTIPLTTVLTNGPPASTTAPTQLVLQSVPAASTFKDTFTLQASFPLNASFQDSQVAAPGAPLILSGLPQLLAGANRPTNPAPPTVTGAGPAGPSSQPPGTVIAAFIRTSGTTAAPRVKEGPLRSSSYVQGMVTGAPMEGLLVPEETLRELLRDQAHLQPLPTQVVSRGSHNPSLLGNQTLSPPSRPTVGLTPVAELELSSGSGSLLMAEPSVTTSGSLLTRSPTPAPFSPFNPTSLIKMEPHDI", "in_short": "as §1"}, "[8]": {"molecular_target": "T6, ELK4 (Homo sapiens, UniProt P28324-2 1-405)", "T6 sequence": "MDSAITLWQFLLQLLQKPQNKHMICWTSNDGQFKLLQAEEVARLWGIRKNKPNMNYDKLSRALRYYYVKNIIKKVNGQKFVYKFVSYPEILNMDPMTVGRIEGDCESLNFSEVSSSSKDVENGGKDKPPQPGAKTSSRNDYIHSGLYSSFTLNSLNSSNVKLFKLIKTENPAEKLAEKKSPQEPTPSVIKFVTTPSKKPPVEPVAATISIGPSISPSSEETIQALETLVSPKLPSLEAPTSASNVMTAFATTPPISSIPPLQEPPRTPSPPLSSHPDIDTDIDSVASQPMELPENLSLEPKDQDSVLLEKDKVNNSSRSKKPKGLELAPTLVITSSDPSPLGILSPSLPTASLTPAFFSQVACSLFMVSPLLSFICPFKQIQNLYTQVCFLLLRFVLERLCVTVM", "in_short": "as §1"}, "[9]": {"molecular_target": "T7, ETV2 (Homo sapiens, UniProt O00321 1-342)", "T7 sequence": "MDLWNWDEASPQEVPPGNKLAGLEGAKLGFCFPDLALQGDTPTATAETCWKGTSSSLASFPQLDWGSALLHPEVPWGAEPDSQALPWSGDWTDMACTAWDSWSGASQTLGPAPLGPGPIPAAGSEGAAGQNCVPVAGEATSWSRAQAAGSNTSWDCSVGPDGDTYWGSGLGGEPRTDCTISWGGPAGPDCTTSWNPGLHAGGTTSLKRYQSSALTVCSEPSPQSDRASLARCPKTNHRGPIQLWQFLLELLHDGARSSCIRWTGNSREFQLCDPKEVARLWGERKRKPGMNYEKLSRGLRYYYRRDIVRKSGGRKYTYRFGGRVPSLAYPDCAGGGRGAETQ", "in_short": "as §1"}, "[10]": {"molecular_target": "ETV1 (Homo sapiens, UniProt P50549 1-477)", "sequence (P50549 whole entry)": "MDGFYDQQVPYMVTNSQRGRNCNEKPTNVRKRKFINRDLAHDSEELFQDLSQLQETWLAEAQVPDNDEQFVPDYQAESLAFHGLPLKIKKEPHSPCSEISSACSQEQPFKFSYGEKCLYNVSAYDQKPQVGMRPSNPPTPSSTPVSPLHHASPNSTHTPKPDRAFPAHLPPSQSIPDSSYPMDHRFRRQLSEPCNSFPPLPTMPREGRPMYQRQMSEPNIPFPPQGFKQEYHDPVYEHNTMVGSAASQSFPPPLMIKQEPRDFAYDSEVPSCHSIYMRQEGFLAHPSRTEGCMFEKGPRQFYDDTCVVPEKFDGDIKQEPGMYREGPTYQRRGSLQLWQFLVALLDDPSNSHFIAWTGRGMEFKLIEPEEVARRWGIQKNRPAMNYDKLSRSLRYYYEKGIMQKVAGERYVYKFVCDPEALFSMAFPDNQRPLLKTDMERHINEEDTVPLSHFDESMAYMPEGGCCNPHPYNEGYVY", "in_short": "as §1"}, "[11]": {"molecular_target": "T8, ERF (Homo sapiens, UniProt P50548 1-548)", "T8 sequence": "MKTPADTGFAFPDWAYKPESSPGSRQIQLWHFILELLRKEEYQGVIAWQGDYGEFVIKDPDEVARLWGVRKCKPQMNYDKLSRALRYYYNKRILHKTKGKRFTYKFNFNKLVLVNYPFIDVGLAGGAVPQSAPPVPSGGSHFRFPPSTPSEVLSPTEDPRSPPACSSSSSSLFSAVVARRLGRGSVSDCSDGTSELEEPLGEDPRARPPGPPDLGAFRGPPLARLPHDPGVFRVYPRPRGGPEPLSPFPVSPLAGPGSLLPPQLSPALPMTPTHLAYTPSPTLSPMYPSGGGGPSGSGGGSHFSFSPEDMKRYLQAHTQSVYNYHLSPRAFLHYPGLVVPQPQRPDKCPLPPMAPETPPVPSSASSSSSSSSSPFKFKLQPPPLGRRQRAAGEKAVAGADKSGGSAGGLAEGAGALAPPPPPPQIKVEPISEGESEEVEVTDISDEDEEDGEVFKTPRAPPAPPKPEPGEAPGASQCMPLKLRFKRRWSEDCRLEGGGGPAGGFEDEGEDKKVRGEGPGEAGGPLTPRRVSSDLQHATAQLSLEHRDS", "in_short": "as §1"}, "[12]": {"molecular_target": "T9, ETV3L (Homo sapiens, UniProt Q6ZN32 1-361)", "T9 sequence": "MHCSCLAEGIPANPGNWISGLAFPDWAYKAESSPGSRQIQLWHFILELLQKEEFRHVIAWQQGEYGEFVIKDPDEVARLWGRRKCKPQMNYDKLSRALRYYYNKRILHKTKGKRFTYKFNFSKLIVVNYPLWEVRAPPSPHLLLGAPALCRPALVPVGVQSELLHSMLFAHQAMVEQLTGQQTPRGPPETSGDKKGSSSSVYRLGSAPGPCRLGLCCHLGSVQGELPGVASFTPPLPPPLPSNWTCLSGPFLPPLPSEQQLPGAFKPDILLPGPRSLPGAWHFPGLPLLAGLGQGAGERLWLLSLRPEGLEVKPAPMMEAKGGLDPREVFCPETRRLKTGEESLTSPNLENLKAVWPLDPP", "in_short": "as §1"}, "[13]": {"molecular_target": "T10, ETV7 (Homo sapiens, UniProt Q9Y603 1-341)", "T10 sequence": "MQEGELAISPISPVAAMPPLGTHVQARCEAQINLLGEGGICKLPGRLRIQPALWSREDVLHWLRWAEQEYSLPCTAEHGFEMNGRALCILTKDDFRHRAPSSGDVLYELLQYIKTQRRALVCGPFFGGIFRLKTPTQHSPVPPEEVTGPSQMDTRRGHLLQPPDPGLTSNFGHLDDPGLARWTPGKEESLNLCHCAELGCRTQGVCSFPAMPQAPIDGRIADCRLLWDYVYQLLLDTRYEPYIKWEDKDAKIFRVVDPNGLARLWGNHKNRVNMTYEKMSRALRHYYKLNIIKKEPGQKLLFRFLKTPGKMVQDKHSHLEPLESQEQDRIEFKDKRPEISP", "in_short": "as §1"}, "[14]": {"molecular_target": "T11, ETV3 (Homo sapiens, UniProt P41162-2 1-143)", "T11 sequence": "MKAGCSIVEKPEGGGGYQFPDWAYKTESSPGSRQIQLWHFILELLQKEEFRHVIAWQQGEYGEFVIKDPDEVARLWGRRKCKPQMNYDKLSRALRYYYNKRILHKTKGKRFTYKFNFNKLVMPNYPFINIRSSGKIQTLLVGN", "in_short": "as §1"}, "[15]": {"molecular_target": "ETV6 (Homo sapiens, UniProt P41212 1-452)", "sequence (P41212 whole entry)": "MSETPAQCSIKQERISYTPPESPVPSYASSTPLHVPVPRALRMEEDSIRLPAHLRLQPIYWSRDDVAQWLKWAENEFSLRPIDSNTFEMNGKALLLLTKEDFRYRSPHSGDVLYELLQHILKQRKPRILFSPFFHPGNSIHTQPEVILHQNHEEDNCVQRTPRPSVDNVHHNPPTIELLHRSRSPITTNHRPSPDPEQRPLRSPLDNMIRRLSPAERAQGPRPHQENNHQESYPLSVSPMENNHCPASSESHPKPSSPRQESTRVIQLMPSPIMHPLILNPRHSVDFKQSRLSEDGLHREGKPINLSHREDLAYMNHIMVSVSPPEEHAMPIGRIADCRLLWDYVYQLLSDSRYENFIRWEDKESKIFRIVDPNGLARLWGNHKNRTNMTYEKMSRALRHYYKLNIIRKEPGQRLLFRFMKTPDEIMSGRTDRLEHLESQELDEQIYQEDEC", "in_short": "as §1"}}}
{"sequence": "AGAACA", "values": [{"measurement": "binding signal", "setting": "[1]", "result": "1.06 fold enrichment (6-mer frequency, TF over GST control)"}, {"measurement": "binding signal", "setting": "[2]", "result": "1.06 fold enrichment (6-mer frequency, TF over GST control)"}, {"measurement": "binding signal", "setting": "[3]", "result": "1.11 fold enrichment (6-mer frequency, TF over GST control)"}, {"measurement": "binding signal", "setting": "[4]", "result": "1.01 fold enrichment (6-mer frequency, TF over GST control)"}, {"measurement": "binding signal", "setting": "[5]", "result": "1.07 fold enrichment (6-mer frequency, TF over GST control)"}, {"measurement": "binding signal", "setting": "[6]", "result": "1.02 fold enrichment (6-mer frequency, TF over GST control)"}, {"measurement": "binding signal", "setting": "[7]", "result": "1.06 fold enrichment (6-mer frequency, TF over GST control)"}, {"measurement": "binding signal", "setting": "[8]", "result": "1.02 fold enrichment (6-mer frequency, TF over GST control)"}, {"measurement": "binding signal", "setting": "[9]", "result": "1.03 fold enrichment (6-mer frequency, TF over GST control)"}, {"measurement": "binding signal", "setting": "[10]", "result": "1.02 fold enrichment (6-mer frequency, TF over GST control)"}, {"measurement": "binding signal", "setting": "[11]", "result": "1.07 fold enrichment (6-mer frequency, TF over GST control)"}, {"measurement": "binding signal", "setting": "[12]", "result": "1.01 fold enrichment (6-mer frequency, TF over GST control)"}, {"measurement": "binding signal", "setting": "[13]", "result": "1.07 fold enrichment (6-mer frequency, TF over GST control)"}, {"measurement": "binding signal", "setting": "[14]", "result": "1.07 fold enrichment (6-mer frequency, TF over GST control)"}, {"measurement": "binding signal", "setting": "[15]", "result": "1.08 fold enrichment (6-mer frequency, TF over GST control)"}]}
